Bioassay records deposited in PubChem BioAssay by Broad Institute.
An excerpt weighted towards active compounds, which were near 0.64% of everything screened.
ERp5 inh – ERp5 (human) disulfide isomerase inhibition | Q15084 | ERp5 insulin aggregation, absorbance 650 nm, 90 min | inhibition, % at 9.99 µM | hit rate 0.05% among 350,000 | AID 651711;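 active means mean replicate inhibition above about 25%, with every replicate also reaching it, limit read from the data, passing the limit was not always enough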
AI-2 QS mod – modulators of Vibrio harveyi AI-2 quorum sensing system; Vibrio harveyi JMH597 AI-2 luminescence/OD600 ratio, 9 h; hits give low values; strain lacks LuxN and CqsS sensors; 0 = neutral-control median; activity change, % at 7.5 µM; hit rate 0.4% among 300,000; AID 2094; in the data active means activity change below about -75%, passing the limit was not always enough;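 further: luminescence divided by OD600 gain over 9 h not by final OD600 alone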
PvdQ inh – blocks Pseudomonas aeruginosa PvdQ acylase activity | purified PvdQ acylase, fluorescence plate reader | inhibition, % at 10 µM | hit rate 0.063% among 340,000; in the data active means inhibition above about 30%, passing the limit was not always enough;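 further: 0% = vehicle neutral wells and 100% = reference inhibitor wells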
Vif imaging – blocks HIV Vif function. HEK293T cells, Vif self-association by quenched fluorescence, imaging, 24 h. inhibition, % at 7.49 µM. hit rate 0.35% among 340,000. AID 602346; in the data active means inhibition above about 50%, passing the limit was not always enough
PDI inh – blocks human protein disulfide isomerase activity; P07237; PDI insulin aggregation turbidity, A650, 90 min; inhibition, % at 10 µM; hit rate 0.052% among 350,000;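 active means mean inhibition across replicates of 30% or more, whatever share of single replicates reach that level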
Target sequence (P07237 whole entry, looked up): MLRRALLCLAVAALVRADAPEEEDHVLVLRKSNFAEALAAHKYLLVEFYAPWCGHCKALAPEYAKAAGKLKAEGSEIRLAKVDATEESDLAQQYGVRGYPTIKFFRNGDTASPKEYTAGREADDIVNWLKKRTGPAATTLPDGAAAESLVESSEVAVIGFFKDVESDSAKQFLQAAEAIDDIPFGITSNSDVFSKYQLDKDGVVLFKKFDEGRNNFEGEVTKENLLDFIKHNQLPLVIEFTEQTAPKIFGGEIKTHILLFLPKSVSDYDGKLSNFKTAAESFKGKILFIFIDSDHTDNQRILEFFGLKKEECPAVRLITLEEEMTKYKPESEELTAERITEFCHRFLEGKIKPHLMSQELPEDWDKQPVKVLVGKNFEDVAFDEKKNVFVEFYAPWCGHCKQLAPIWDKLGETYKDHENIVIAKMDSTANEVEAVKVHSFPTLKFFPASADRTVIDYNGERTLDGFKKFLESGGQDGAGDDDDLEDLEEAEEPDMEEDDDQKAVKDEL
Active calls of the source: *.

COC(=O)c1ccc(C(=O)OC)c(NS(C)(=O)=O)c1 was read as AI-2 QS mod 8, PvdQ inh -18, Vif imaging 72* and PDI inh 22.
`COc1ccc(Cl)cc1N(CC(=O)N1CCC(C)CC1)S(C)(=O)=O` gave AI-2 QS mod 8, PvdQ inh 0, Vif imaging -1 and PDI inh -8.
CN1[C@@H]2c3ccc(-c4cccc(F)c4)c(=O)n3C[C@@H]2[C@@H](CO)[C@@H]1C(=O)NC1CCCCC1 was read as ERp5 inh 1.
For COc1ccc(C(=O)NC2CC3CCCC(C2)N3Cc2ccccc2)cc1OC (stereo not given) the results were ERp5 inh 2, AI-2 QS mod -3, PvdQ inh 8, Vif imaging 52* and PDI inh 5.
For C[C@@H]1CN([C@H](C)CO)C(=O)Cc2cc(NS(C)(=O)=O)ccc2O[C@H]1CN(C)S(=O)(=O)c1cccs1 the results were ERp5 inh 0.
`CC(C)C(=O)Nc1ccc2c(c1)C(=O)N(C)[C@@H]1CC[C@H](CC(=O)O)O[C@H]1CO2` gave ERp5 inh -5.
CCN1CCc2c(sc(NC(=O)c3ccc4ccccc4c3)c2C(N)=O)C1 was read as ERp5 inh 11, AI-2 QS mod -3, PvdQ inh -4, Vif imaging 2 and PDI inh 2.
Screening CCOc1ccc(S(=O)(=O)Nc2cccc(C(=O)N(C)CC(=O)Nc3cccc(OC)c3)c2)cc1 returned ERp5 inh 2, AI-2 QS mod -13, PvdQ inh 11, Vif imaging 18 and PDI inh 12.
COc1ccccc1NC(=O)NCc1ccco1 was read as ERp5 inh 6, AI-2 QS mod 22, PvdQ inh 15, Vif imaging 7 and PDI inh 14.
For CN1C(=O)c2cc(NC(=O)C3CCOCC3)ccc2OC[C@H]2O[C@H](CC(=O)NCc3ccc4c(c3)OCO4)CC[C@H]21 the results were ERp5 inh 3.
O=C(Nc1cccc(Cl)c1)Nc1csc([N+](=O)[O-])c1 was read as ERp5 inh 0, AI-2 QS mod -91*, PvdQ inh -12 and PDI inh 8.
Screening Cc1cccc(OCCCC(=O)Nc2ccc3c(c2)OCO3)c1 returned AI-2 QS mod 17, PvdQ inh -13, Vif imaging 1 and PDI inh -5.
Screening CO[C@@H]1CN(C)C(=O)c2cc(NC(=O)c3ccc(F)cc3)ccc2OC[C@@H](C)N(C(=O)CN(C)C)C[C@H]1C returned ERp5 inh 0.
For CSc1sccc1/C=C(/C#N)C(=O)c1ccco1 the results were ERp5 inh 0, AI-2 QS mod 6, PvdQ inh 2, Vif imaging 151* and PDI inh -13.
For O=C(Nc1ccc(N2CCOCC2)cc1)C1CC1 the results were AI-2 QS mod -1, PvdQ inh -4, Vif imaging 13 and PDI inh 5.
For CNC(=O)COc1ncnc2sccc12 the results were PvdQ inh -2, Vif imaging 3 and PDI inh 4.
`O=C(Nc1ccc(NC(=O)c2cccc([N+](=O)[O-])c2)cc1)c1cccc([N+](=O)[O-])c1` gave ERp5 inh 4, AI-2 QS mod -2, PvdQ inh 2, Vif imaging -3 and PDI inh 13.
For COc1ccc(C2c3ccc(O)cc3Oc3ncn(CCN4CCOCC4)c(=N)c32)cc1OC (stereo not given) the results were ERp5 inh 3, AI-2 QS mod 10, PvdQ inh -7, Vif imaging 0 and PDI inh 54*.
For CCOC(=O)CCCn1ncn2c(cc3occc32)c1=O the results were AI-2 QS mod 11, PvdQ inh 33*, Vif imaging 1 and PDI inh 5.
`O=C(OCc1ccccc1)C1CCCN1C(=O)c1ccccc1[N+](=O)[O-]` (stereo not given) gave AI-2 QS mod -1, PvdQ inh -18, Vif imaging 56* and PDI inh 0.
For CC(=O)Nc1cccc(NC(=O)CCc2ccccc2)c1 the results were AI-2 QS mod 30, PvdQ inh 5, Vif imaging 9 and PDI inh inconclusive.
For COc1ccc(CNCc2cccc(Cl)c2)cc1 the results were ERp5 inh 4, AI-2 QS mod 5, PvdQ inh 43*, Vif imaging 6 and PDI inh 0.
Screening Cc1ccc(Cn2ncc(Cl)c(Cl)c2=O)cc1 returned ERp5 inh inconclusive, AI-2 QS mod 12, PvdQ inh -4, Vif imaging 11 and PDI inh -6.
COC(=O)c1c(NC(=O)c2ccc([N+](=O)[O-])o2)sc2c1CCN(C(C)C)C2 was read as ERp5 inh 2, AI-2 QS mod -90*, PvdQ inh 15, Vif imaging 0 and PDI inh -4.
C[C@@H]1CN([C@H](C)CO)S(=O)(=O)c2ccc(C3=CCCCC3)cc2O[C@@H]1CN(C)C(=O)c1ccncc1 was read as ERp5 inh 3.
`N#Cc1nc(-c2ccc(Cl)cc2)oc1NCc1ccco1` gave AI-2 QS mod 7, PvdQ inh -14, Vif imaging -4 and PDI inh 4.
`O=C(NC12CC3CC(CC(C3)C1)C2)c1ccc([N+](=O)[O-])o1` gave ERp5 inh -5, AI-2 QS mod -210*, PvdQ inh 6, Vif imaging 0 and PDI inh 3.
CCCCN(C(=O)C1=CC=CN2CCS(=O)(=O)N=C12)c1ccccc1 was read as ERp5 inh 1, PvdQ inh 14, Vif imaging 19 and PDI inh 37*.
For O=C1NC(Cc2ccc(O)cc2)c2nc3ccccc3c(=O)n2-c2ncccc21 (stereo not given) the results were ERp5 inh 1, Vif imaging 0 and PDI inh 43*.
CO[C@@H]1CN(C)C(=O)c2cc(C#N)ccc2OC[C@H]2O[C@H](CC[C@H]2OC)CCN(C)C(=O)[C@H]1C was read as ERp5 inh 0.
COc1cc(C(=O)Nc2ccc3c(c2)ncn3C)cc(OC)c1OC was read as ERp5 inh 3, AI-2 QS mod 19, PvdQ inh -6, Vif imaging 76* and PDI inh -2.
For Cc1ccc(NC(=O)Nc2cc(C)on2)cc1 the results were ERp5 inh -1, AI-2 QS mod -26, PvdQ inh 2, Vif imaging 4 and PDI inh -1.
Screening CCOC(=O)c1c(C)[nH]c(C(=O)COC(=O)/C=C/c2ccc(O)c(OC)c2)c1C returned AI-2 QS mod 29, PvdQ inh -15, Vif imaging 50* and PDI inh -16.
C#CCOCCOCCOCCNc1nc(N2CCN(C(=O)[C@H](CCCCN)n3cc([C@@H](N)C(C)CC)nn3)CC2)nc(N2CCN(C(=O)[C@H](Cc3cc4ccccc4[nH]3)n3cc([C@@H](N)CC(C)C)nn3)CC2)n1 (stereo not given in full) was read as AI-2 QS mod 13, PvdQ inh -22, Vif imaging 0 and PDI inh 44*.
For CC(=O)[C@@]1(O)Cc2c(O)c3c(c(O)c2[C@H](O[C@H]2C[C@H](N)[C@H](O)[C@H](C)O2)C1)C(=O)c1ccccc1C3=O the results were ERp5 inh -3, Vif imaging 66* and PDI inh 8.
COC(=O)C1C(O)C(C)C(O)C(C)(O)/C=C\C=C(/C)C(=O)Nc2c(C)c(OC(C)=O)c3c(c2O)C(=O)C(C)=C2OCOC(=C23)/C(C)=C/C(C)(O)C(O)C(C)C1O (stereo not given) was read as ERp5 inh -1, AI-2 QS mod -160*, PvdQ inh -3, Vif imaging -3 and PDI inh 2.
